Screen size: about 330,000 compounds; about 1,100 (0.33%) were called active. The sample holds actives, similar compounds and a random draw of the others, so the mix is not that of the screen. Unmarked numbers belong to inactive results.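 The calls were made as follows: active = inhibition above about 40% at 20 µM (limit read from the data); inactive = the rest.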
molecular target: Apelin receptor (Homo sapiens) (UniProt P35414); assay: blockade of apelin-induced APJ beta-arrestin recruitment – CHO-K1 cells, beta-arrestin complementation, luminescence, primary screen (AID 2521); settings: at 20 µM, hits give high values;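 also: cells challenged with 10 nM apelin-13 agonist together with compound; plate controls were apelin-13 plus DMSO wells for no effect and DMSO wells lacking apelin-13 for full effect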
Sequence (P35414 whole entry, looked up): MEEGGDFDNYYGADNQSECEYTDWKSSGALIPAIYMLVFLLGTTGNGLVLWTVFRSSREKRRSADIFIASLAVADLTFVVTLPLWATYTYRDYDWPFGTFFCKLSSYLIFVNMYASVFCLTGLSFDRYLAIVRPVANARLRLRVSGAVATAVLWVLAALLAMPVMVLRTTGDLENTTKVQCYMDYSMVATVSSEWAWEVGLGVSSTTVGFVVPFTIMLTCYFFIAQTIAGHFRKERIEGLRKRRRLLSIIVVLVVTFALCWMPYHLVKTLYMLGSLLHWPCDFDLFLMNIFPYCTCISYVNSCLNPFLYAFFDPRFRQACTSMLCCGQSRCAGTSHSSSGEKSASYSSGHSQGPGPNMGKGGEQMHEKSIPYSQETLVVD

| Compound | inhibition |
| --- | --- |
| CCOC(=O)c1c(N)n(Cc2ccccc2)c2nc3ccccc3nc12 | 42.7% (active) |
| CC/C(=N\NC(=O)c1ccccc1O)c1c(O)n(Cc2ccccc2)c(=O)[nH]c1=O | -28% |
| COc1ccc(Br)cc1CNCCc1cccc(Cl)c1 | 17.7% |
| COc1cc(Cn2c(N)c(C(=O)NCc3ccco3)c3nc4ccccc4nc32)cc(OC)c1OC | 34% |
| C=CC12CN(C)[C@@H]3C4CO[C@H](C[C@H]41)[C@]1(C(=O)Nc4ccccc41)[C@@H]32 (stereo not given in full) | -19.7% |

From PubChem BioAssay AID2521 (Sanford-Burnham Center for Chemical Genomics, 2010)
